# Source: PubChem
# Sampled rows, rich in hits. Any-hit rate of the full collection: about 19%.
# TDP1 cell noCPT: qHTS for Inhibitors of human tyrosyl-DNA phosphodiesterase 1 (TDP1): qHTS in cells in absence of CPT. DT40 Tdp1-/- hTDP1 cells, no CPT, ATP luminescence, 48 h. Potency, µM (top dose mostly 46.2 µM), actives largely listed as inhibitors. 420,000 compounds, 15% hits; further: nearly all actives have a fitted effect of over 55% in size
#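 Luminescent ATP content (CellTiter-Glo) served as the growth readout. Knockout chicken DT40 cells expressing human TDP1 were exposed to compounds without camptothecin for a minimum 48 hr at 37 °C.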
# HT1080 IDH1KD tx: toxicity to HT-1080 IDH1 knockdown cells (counter line). HT-1080 IDH1 knockdown viability, ATP luminescence, 48 h. Potency, µM (highest dose often 46.1 µM), actives largely listed as cytotoxic. 360,000 compounds, 2% hits. AID 686971
#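 Assay cells: HT-1080 with IDH1 knockdown, 750 per well, RPMI/5% FBS. Exposure: 48 h at 37 °C following 2 h pre-incubation. Read: CellTiter-Glo luminescence; fitted concentration-response, curve class assigned.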
# IL-1B inflam inh: inhibitors of inflammasome signaling (IL-1 beta secretion); THP-1 LPS/ATP IL-1B secretion, AlphaLISA, 16 h; stronger effect = lower value; activity change, % at 57.5 µM; 360,000 compounds, 4.7% hits; AID 743279; in the data active means activity change below about -50%; inconclusive means mostly about -30% to -49%
#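 Secreted IL-1B measured by AlphaLISA bead assay after 16 h compound exposure of THP-1 cells; compounds (final up to 57.5 uM) added 1 h before LPS (250 ng/mL) and ATP (1.25 mM) stimulation; lower signal means less secretion.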
# HT1080NT lethal: kills 2HG-producing HT-1080-NT fibrosarcoma cells | HT-1080-NT fibrosarcoma viability, CellTiter-Glo ATP luminescence, 48 h | Potency, µM (series often up to 46.1 µM), actives largely listed as cytotoxic | 360,000 compounds, 1.6% hits | AID 686970;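 further: NT is the 2HG producing partner of a matched IDH1 knockdown line; nearly all actives have a fitted effect of over 55% in size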
#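 Compounds were tested in concentration-response format on HT-1080-NT cells for 48 hours at 37 degrees C. Cell viability came from CellTiter-Glo luminescence; curves were classified by r2, response magnitude and activity.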
# DT40 TDP1 CPT: growth inhibition of DT40 Tdp1-/-;hTDP1 cells with camptothecin (screen for TDP1 inhibitors); chicken DT40 Tdp1-/-;hTDP1 cells + 20 nM CPT, ATP luminescence, 48 h; 420,000 compounds, 12% hits; Potency, µM (series often up to 46.2 µM), most hits filed as inhibitors; further: nearly all actives have a fitted effect of over 55% in size
#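 Chicken DT40 Tdp1-/- cells stably complemented with human TDP1 were seeded at 400 cells/well in medium containing 20 nM camptothecin, exposed to pin-transferred compounds, and grown at 37 °C for at least 48 hr. Viability was read as ATP luminescence.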
# A number is an active result; i = inactive; ? = inconclusive; nt = not tested or not shown; ! = not confirmed by another sample; [ ] = dose if it differs, or a comment. Unless noted, the call rests on the fitted dose curve; in most records, active means well fitted curve in the direction sought with a large enough effect; inconclusive means small, poorly fitted or top-dose-only effect, or another doubt; inactive means no such curve, though single readings can be large; an effect the other way counts as inactive or inconclusive.
SMILES,TDP1 cell noCPT,HT1080 IDH1KD tx,IL-1B inflam inh,HT1080NT lethal,DT40 TDP1 CPT
COc1ccc(NS(=O)(=O)c2cc(NC(=O)COc3ccccc3)ccc2N2CCOCC2)cc1,?,i,i,i,?
COc1cc(CN2CC3CC(C2)c2cccc(=O)n2C3)cc(OC)c1OC (centres undefined),i,i,i,i,i
CCCSc1ncc(Cl)c(C(=O)N(Cc2ccccc2)c2ccc(OC)cc2)n1,4.61µM,nt,nt,nt,7.31µM
c1ccc(C(O[C@H]2CCCN(CCc3ccc4c(c3)OCO4)C2)c2ccccc2)cc1,24µM,nt,nt,nt,?
CCc1cc(=O)oc2c(C)c(OCC(=O)N3C[C@H]4C[C@@H](C3)c3cccc(=O)n3C4)ccc12,i,i,i,i,i
NC(=O)c1ccc(N)nc1,4.11µM,4.61µM,i,2.59µM,5.8µM
CCCCOC(=O)C1=C(N)OC2=C(C(=O)CCC2)[C@]12C(=O)Nc1ccccc12,i,i,i,i,i
COc1ccccc1N1CCN(S(=O)(=O)c2c(C)ccc3nsnc23)CC1,?,?,i,i,i
CCOC(=O)c1ccc(-[n+]2c(-c3ccccc3)cc(-c3ccccc3)cc2-c2ccccc2)cc1,0.73µM,23µM,-99,18µM,1µM
CN1C(=O)C(c2ccccc2)C(=O)N(C)C1=O,i,i,i,i,i
NC1(c2ccccc2)CCCCC1,?,nt,nt,nt,i
Cc1ccc(NC(=O)c2ccc(C)c(S(=O)(=O)N3CCCCC3)c2)nc1,?,i,i,i,i
COC(=O)C1=C(c2ccc(S(C)(=O)=O)cc2)C[C@@H]2CC[C@H]1N2C(=O)NCc1cccc2ccccc12,nt,i,i,i,29.1µM
Cc1noc(C)c1C(=O)N1CCC2(CCCN(CC(C)C)C2)CC1,i,nt,nt,nt,i
COc1ccc(NC(C)=O)cc1NC(=O)c1cccn(Cc2ccccc2)c1=O,i,nt,nt,nt,i
O=c1[nH]sc2cc(F)ccc12,2.3µM,?,-108,?,1.8µM
CCN(CC)C(=O)c1ccc(NC(=O)Nc2ccccc2F)cc1,9.2µM,5.2µM,i,7.3µM,4.6µM
O=C1CC[C@]2(O)C3Cc4ccc(O)c5c4C2(CCN3CC2CC2)C1O5 (some centres undefined),i,nt,nt,nt,i
CCC(C)N=Cc1c(O)n(-c2ccccc2)c(=O)[nH]c1=O (centres undefined),i,i,i,i,i
Cc1ccccc1-n1c(O)c(/C=C2/C(c3ccccc3)=Nc3ccccc32)c(=O)[nH]c1=O,4.6µM,?,?,?,4.6µM
COC(=O)C1=C(c2cc3ccccc3o2)C[C@@H]2CC[C@H]1N2C(=O)NCc1ccco1,nt,i,i,i,16.4µM
O=[N+]([O-])c1c(Cl)cccc1-c1c[nH]cc1Cl,15µM,nt,nt,nt,21µM
Cc1cc(C)c(OCC(=O)Nc2cccc(NC(=O)c3ccco3)c2)c(Br)c1,13µM,?,-54.9,?,23.1µM
COC(=O)C1=C(c2ccc(OC)c(OC)c2)C[C@@H]2CC[C@H]1N2C(=O)NCCOc1ccc(OC)cc1,i,i,i,i,i
CCC(C)C(=O)N[C@@H](c1ccccc1)[C@@H](O)C(=O)O[C@H]1C[C@@]2(O)[C@@H](OC(=O)c3ccccc3)C3[C@](C)(C(=O)[C@H](OC(C)=O)C(=C1C)C2(C)C)[C@@H](O)C[C@H]1OC[C@@]31OC(C)=O (some centres undefined),0.18µM,?,i,0.18µM,0.029µM
SMILES,TDP1 cell noCPT,HT1080 IDH1KD tx,IL-1B inflam inh,HT1080NT lethal,DT40 TDP1 CPT
Cc1ccc2c(c1)c(=O)c1c3n2CCN(CC2CO2)C3CC1 (centres undefined),?,i,i,i,18.4µM
CC(C)c1ccc(N2C(=O)NC(=O)/C(=C/C=C/c3ccco3)C2=O)cc1,4.6µM,?,?,i,5.2µM
COc1ccc(-n2c(O)c(/C=C3\C=Nc4ccc(Br)cc43)c(=O)[nH]c2=O)c(OC)c1,?,?,-96,i,?
COc1ccc(-c2noc(=O)n2Cc2cc(C)ccc2C)cc1,23µM,?,i,?,?
CC1=C(O)C(=O)C=C2C1=CC=C1C2(C)CCC2(C)C3CC(C)(C(=O)O)CCC3(C)CCC12C (centres undefined),1.03µM,1.64µM,-57.0,4.61µM,1.3µM
O=C1CC(c2ccccc2)CN1 (centres undefined),i,i,i,i,i
CCc1ccc(N2C(=O)NC(=O)/C(=C\C=C\c3ccco3)C2=O)cc1,3.3µM,i,-96,i,3.7µM
O=C1NC(=O)C(CCc2ccncc2)(Cc2ccc3c(c2)OCO3)C(=O)N1CCc1ccccc1 (centres undefined),20.6µM,?,i,i,?
COc1ccc(CCN(C)Cc2ccncc2)cc1OC,i,i,i,i,i
NN=C(N)N,?,i,i,i,i
COc1cc2c3cc1Oc1cc(ccc1O)C[C@@H]1c4c(cc(OC)c(O)c4Oc4ccc(cc4)C[C@H]3N(C)CC2)CCN1C,4.61µM,i,i,i,4.11µM
C[C@]12CC[C@H]3[C@@H](CC[C@]4(O)C[C@@H](O)CC[C@]34C=O)[C@@]1(O)CC[C@@H]2C1=CC(=O)OC1,5.2µM,0.65µM,-67,1.2µM,7.3µM
C/C=C(\C)C(=O)N[C@@H](c1ccccc1)[C@@H](O)C(=O)O[C@H]1C[C@@]2(O)[C@@H](OC(=O)c3ccccc3)C3[C@](C)(C(=O)[C@H](OC(C)=O)C(=C1C)C2(C)C)[C@H](O)C[C@H]1OC[C@@]31OC(C)=O (some centres undefined),0.16µM,0.0052µM,i,0.046µM,0.13µM
COc1ccc(C2SCC(=O)Nc3c2c(=O)[nH]n3C2CCCCC2)cc1 (centres undefined),i,i,i,i,i
CC(C(=O)c1cn(C)c2ccccc12)c1ccccc1 (centres undefined),?,i,i,i,?
CN1CCCCC1Cc1ccccc1 (centres undefined),i,i,i,?,i
COCCCn1c(N)c(C(=O)Nc2sc3c(c2C(=O)OC)CCCC3)c2nc3ccccc3nc21,18µM,i,-72,i,?
CCCC(C)C1(CC)C(=O)N=C(S)NC1=O (centres undefined),i,nt,nt,nt,i
O=C(NC1CCCCC1)[C@@H]1CC=C[C@@H]2CCN(Cc3ccccc3)C(=O)[C@@H]21,?,i,i,i,i
Cc1nc2ccccc2c(=O)n1-c1cc([N+](=O)[O-])cc([N+](=O)[O-])c1,?,i,i,i,?
CC(=O)N1N=C(c2c(O)n(C)c(=O)n(C)c2=O)CC1c1ccccc1 (centres undefined),14.6µM,?,i,i,?
